Where “and” joins values, the source holds several entries; their conditions need not be identical. Equal values may be shown once. Records with an inconclusive call do not appear. Some structures have more than one record in an assay (separate samples or runs), and their calls can disagree. Calls of active or inactive are those of the source. Unless noted, calls come from the whole dose curve; as a rule, active = well fitted curve in the direction sought with a large enough effect in the repeat runs; inconclusive = weak or mixed curves; inactive = no such curve, though single readings can be large; an effect the other way counts as inactive or inconclusive.
How the values were obtained:
[1] = qHTS assay to identify small molecule antagonists of the glucocorticoid receptor (GR) signaling pathway - cell viability counter screen (AID 720693); details: GR-bla HeLa viability, CellTiter-Glo luminescence, 18 h, with 5 nM dexamethasone present; series mostly up to 58.5 µM; note: nearly all actives have a fitted effect of over 55% in size; note: potency is the fitted concentration of half-maximal effect
[2] = qHTS assay for identifying genotoxic compounds that show differential cytotoxicity against isogenic chicken DT40 cell lines with known DNA damage response pathways - wild type cell line (AID 743012); details: DT40 wild type chicken cells viability, CellTiter-Glo, 40 h; series mostly up to 68.4 µM; note: nearly all actives have a fitted effect of over 60% in size; note: potency is the fitted concentration of half-maximal effect
Summary of the method: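 Viability of DNA repair-proficient chicken DT40 cells was assessed by CellTiter-Glo luminescence following 40 h compound exposure at 37 C/5% CO2.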

[3] = qHTS assay for identifying genotoxic compounds that show differential cytotoxicity against isogenic chicken DT40 cell lines with known DNA damage response pathways - Rev3 mutant cell line (AID 743014); details: chicken DT40 Rev3-/- viability, CellTiter-Glo, 40 h; series mostly up to 68.4 µM; note: nearly all actives have a fitted effect of over 55% in size; note: potency is the fitted concentration of half-maximal effect
[4] = qHTS assay for identifying genotoxic compounds that show differential cytotoxicity against isogenic chicken DT40 cell lines with known DNA damage response pathways - Rad54/Ku70 mutant cell line (AID 743015); details: DT40 Rad54/Ku70 mutant viability, CellTiter-Glo, 40 h; series mostly up to 66.8 µM; note: nearly all actives have a fitted effect of over 60% in size; note: potency is the fitted concentration of half-maximal effect
[5] = qHTS assay to identify small molecule antagonists of the androgen receptor (AR) signaling pathway - cell viability counter screen (AID 743033; note: nearly all actives have a fitted effect of over 45% in size); details: AR-bla HEK293 viability, CellTiter-Glo luminescence, 16 h; series mostly up to 58.5 µM
[6] = target: Androgen receptor (Homo sapiens) (UniProt P10275); test: qHTS assay to identify small molecule antagonists of the androgen receptor (AR) signaling pathway (AID 743035; active = well fitted inhibition curve with a large enough effect in the signal ratio in the repeat runs, not every such curve was filed as active; the % refers to the signal ratio); details: HEK293 AR-UAS-bla, R1881-stimulated, beta-lactamase FRET, 16 h; series mostly up to 58.5 µM
Androgen receptor (Homo sapiens), sequence (P10275 whole entry, looked up): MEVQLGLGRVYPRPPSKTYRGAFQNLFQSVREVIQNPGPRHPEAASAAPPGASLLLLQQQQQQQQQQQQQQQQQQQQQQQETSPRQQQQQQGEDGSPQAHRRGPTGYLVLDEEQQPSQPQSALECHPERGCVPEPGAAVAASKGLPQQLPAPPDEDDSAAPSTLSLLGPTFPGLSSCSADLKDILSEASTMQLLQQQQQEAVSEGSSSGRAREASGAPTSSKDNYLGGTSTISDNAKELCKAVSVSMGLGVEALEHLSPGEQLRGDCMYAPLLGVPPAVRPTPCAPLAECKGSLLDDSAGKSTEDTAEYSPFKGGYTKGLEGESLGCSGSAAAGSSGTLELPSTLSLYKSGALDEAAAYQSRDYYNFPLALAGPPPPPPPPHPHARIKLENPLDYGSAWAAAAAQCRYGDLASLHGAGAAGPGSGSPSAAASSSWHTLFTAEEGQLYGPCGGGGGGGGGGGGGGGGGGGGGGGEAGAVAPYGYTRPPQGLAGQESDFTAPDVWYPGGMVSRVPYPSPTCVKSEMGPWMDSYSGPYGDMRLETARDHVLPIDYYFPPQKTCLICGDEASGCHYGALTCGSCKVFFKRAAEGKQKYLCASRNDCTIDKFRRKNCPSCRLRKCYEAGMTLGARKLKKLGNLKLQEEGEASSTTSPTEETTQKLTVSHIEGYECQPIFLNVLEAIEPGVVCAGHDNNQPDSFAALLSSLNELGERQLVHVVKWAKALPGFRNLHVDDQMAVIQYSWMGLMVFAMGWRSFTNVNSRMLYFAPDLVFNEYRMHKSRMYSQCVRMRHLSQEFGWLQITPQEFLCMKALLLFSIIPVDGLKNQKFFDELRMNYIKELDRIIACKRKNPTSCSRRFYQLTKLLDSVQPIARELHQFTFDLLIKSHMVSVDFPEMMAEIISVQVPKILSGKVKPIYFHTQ
Summary of the method: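 Reporter HEK293 cells were exposed to compounds and R1881 overnight (16 h, 37C); beta-lactamase activity was then quantified by FRET fluorescence.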

[7] = target: Androgen receptor (Homo sapiens) (UniProt P10275); test: qHTS assay to identify small molecule agonists of the androgen receptor (AR) signaling pathway (AID 743036; active = well fitted activation curve with a large enough effect in the signal ratio in the repeat runs, with a control signal flat, not every such curve was filed as active; the % refers to the signal ratio); details: HEK293 AR-UAS-bla GripTite, beta-lactamase FRET ratio, 16 h; series mostly up to 62.4 µM
Summary of the method: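 Reporter line: GeneBLAzer AR-UAS-bla-GripTite (HEK293). Steps: plate cells, 4 h rest, add compounds, 16 h at 37C, add LiveBLAzer B/G substrate, 2 h at RT, read fluorescence.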

[8] = target: Androgen receptor (Homo sapiens) (UniProt P10275); test: qHTS assay to identify small molecule agonists of the androgen receptor (AR) signaling pathway using the MDA cell line (AID 743040; note: nearly all actives have a fitted effect of over 20% in size); details: MDA-kb2 AR-luc cells, MMTV luciferase, 16 h; series mostly up to 70.3 µM
Summary of the method: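 Testing was done with the MDA-kb2 AR-luc line, a human breast carcinoma stably transfected with MMTV-luciferase containing AR and GR response elements. Cells were exposed 16 h at 37C before ONE-Glo luminescence detection.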

[9] = qHTS assay to identify small molecule antagonists of the androgen receptor (AR) signaling pathway using the MDA cell line - cell viability counter screen (AID 743041; note: nearly all actives have a fitted effect of over 45% in size; note: potency is the fitted concentration of half-maximal effect); details: MDA-kb2 viability, CellTiter-Fluor, 16 h, cells co-treated with R1881 androgen agonist; series mostly up to 70.3 µM
Summary of the method: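 Compound exposure lasted 16 h at 37C in MDA-kb2 AR-luc cells stimulated with R1881. Protease-based CellTiter-Fluor reagent was applied for the final 30 min and fluorescence measured.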

[10] = target: Androgen receptor (Homo sapiens) (UniProt P10275); test: qHTS assay to identify small molecule antagonists of the androgen receptor (AR) signaling pathway using the MDA cell line (AID 743042; note: nearly all actives have a fitted effect of over 55% in size; note: potency is the fitted concentration of half-maximal effect); details: MDA-kb2 AR-luc, MMTV luciferase, R1881 antagonist, 16 h; series mostly up to 70.3 µM
Summary of the method: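 MDA-kb2 breast carcinoma cells carrying MMTV-luciferase (AR/GR responsive) were co-treated with compounds and the agonist R1881 for 16 h at 37C. Inhibition read as ONE-Glo luminescence; CellTiter-Fluor fluorescence measured in parallel for cytotoxicity.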

Measured: Potency

c1ccc2c(c1)[nH]c1ccccc12
inactive: all assays above

C=CN1CCCC1=O
inactive: [1] | [2] | [3] | [4] | [5] | [9]

O=Cc1ccccc1C=O
inactive: [5] | [8]
active: [1] 23.9 µM and 4.36 µM | [2] 7.5 µM and 2.73 µM | [3] 8.41 µM and 2.17 µM | [4] 11.9 µM and 2.43 µM | [9] 24.3 µM | [10] 8.63 µM

c1ccc2cc3ccccc3cc2c1
inactive: [1] | [2] | [3] | [4] | [5] | [9]

CCC(Cc1c(I)cc(I)c(N)c1I)C(=O)O (configuration not stated)
inactive: [1] | [2] | [3] | [4] | [5] | [9]

NC[C@H](O)c1ccc(O)c(O)c1
active: [2] 23.7 µM and 21.7 µM | [3] 21.1 µM and 17.2 µM | [4] 24.3 µM
inactive: [1] | [5] | [9]

C/C=C/C(=O)N(CC)c1ccccc1C
inactive and 48.6 µM (active): [4]
inactive: [1] | [5] | [9]
active: [2] 54.5 µM | [3] 54.5 µM

CCOC(=O)C(C)Oc1ccc(Oc2cnc3cc(Cl)ccc3n2)cc1 (configuration not stated)
inactive: [1] | [5] | [9]
active: [2] 40.5 µM
inactive and 40.5 µM (active): [3]
inactive and 45.5 µM (active): [4]

CCCCCCOCCOCCO
inactive: [1] | [2] | [3] | [4] | [5] | [9]

IC(I)I
inactive: [1] | [2] | [3] | [4] | [5] | [9]

CC(=O)OC(C)C
inactive: [1] | [2] | [3] | [4] | [5] | [9]

O=C(O)CCCC(=O)O
inactive: [1] | [2] | [3] | [4] | [5] | [9]

C[C@]12CC[C@@H]3c4ccc(O)cc4CC[C@H]3[C@@H]1CC[C@@H]2O
active: [1] 24.5 µM | [2] 29.8 µM and 61.1 µM | [3] 23.7 µM and 54.4 µM and 54.5 µM | [4] 26.6 µM and 54.5 µM
inactive: [5] | [9]

CCCN1C=CN(C)C1
inactive: [1] | [2] | [3] | [4] | [5] | [9]

Cc1cccc(Nc2ccccc2C(=O)O)c1C
inactive and 61.1 µM (active): [4]
inactive: [1] | [2] | [5] | [9]

c1ccc2c(c1)ccc1ncccc12
not listed: [3] | [10]
inactive: all other assays above

COCCOCCOCCO
inactive: [1] | [2] | [3] | [4] | [5] | [9]

[Na+]
inactive: [1] | [2] | [3] | [4] | [5] | [9]

C=CC(C)(O)CCC=C(C)C (configuration not stated)
inactive: [1] | [2] | [3] | [4] | [5] | [9]

NCCS(=O)(=O)O
inactive: [1] | [2] | [3] | [4] | [5] | [9]

Clc1ccc(Sc2cc(Cl)c(Cl)cc2Cl)cc1
inactive: [1] | [2] | [3] | [4] | [5] | [9]

COC(=O)CC(=O)OC
inactive: [1] | [2] | [3] | [4] | [5] | [9]

C[C@]12CC[C@@H]3c4ccc(O)cc4CC[C@H]3[C@@H]1CC[C@H]2O
inactive: [5] | [9]
active: [1] 17.4 µM | [2] 44 µM and 48.6 µM | [4] 27.8 µM and 54.5 µM

Nc1cc([N+](=O)[O-])ccc1C(=O)O
inactive: [1] | [2] | [3] | [4] | [5] | [9]

CC(=O)Nc1ccc2c(c1)Cc1cc(NC(C)=O)ccc1-2
inactive: [1] | [2] | [3] | [4] | [5] | [9]

OC[C@H]1O[C@@H]2O[C@H]3[C@H](O)[C@@H](O)[C@@H](O[C@H]4[C@H](O)[C@@H](O)[C@@H](O[C@H]5[C@H](O)[C@@H](O)[C@@H](O[C@H]6[C@H](O)[C@@H](O)[C@@H](O[C@H]7[C@H](O)[C@@H](O)[C@@H](O[C@H]1[C@H](O)[C@H]2O)O[C@@H]7CO)O[C@@H]6CO)O[C@@H]5CO)O[C@@H]4CO)O[C@@H]3CO
inactive: [1] | [2] | [3] | [4] | [5] | [9]

Reference: PubChem BioAssay (Tox21)
